# MmCpn inh = inhibitors of Methanococcus maripaludis chaperonin TRiC (MmCpn); purified Mm-Cpn ATPase, ADP Transcreener TR-FRET; Potency, µM (series often up to 76.9 µM), without a hit: at the top dose activity, negative = inhibition, most hits filed as inhibitors; 330,000 tested, 0.031% active; AID 504842; further: potency means the concentration at half of the fitted maximal effect; nearly all actives have a fitted effect of over 80% in size
#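 Quantitative HTS used 25 nM Mm-CPN and 10 uM ATP in magnesium/KCl Tris buffer, pH 7.4, with 1 mM DTT. Hydrolysis ran 30 min at 37°C; ADP was read by HTRF.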
# VDR inh = blocks the human vitamin D receptor; VDR-SRC2-3 peptide fluorescence polarization, 2 h; Potency, µM, inactives show max response, negative = inhibition, hits mostly inhibitors; 400,000 tested, 0.93% active; AID 504847; further: potency means the concentration at half of the fitted maximal effect
# Target sequence (P11473 whole entry, looked up): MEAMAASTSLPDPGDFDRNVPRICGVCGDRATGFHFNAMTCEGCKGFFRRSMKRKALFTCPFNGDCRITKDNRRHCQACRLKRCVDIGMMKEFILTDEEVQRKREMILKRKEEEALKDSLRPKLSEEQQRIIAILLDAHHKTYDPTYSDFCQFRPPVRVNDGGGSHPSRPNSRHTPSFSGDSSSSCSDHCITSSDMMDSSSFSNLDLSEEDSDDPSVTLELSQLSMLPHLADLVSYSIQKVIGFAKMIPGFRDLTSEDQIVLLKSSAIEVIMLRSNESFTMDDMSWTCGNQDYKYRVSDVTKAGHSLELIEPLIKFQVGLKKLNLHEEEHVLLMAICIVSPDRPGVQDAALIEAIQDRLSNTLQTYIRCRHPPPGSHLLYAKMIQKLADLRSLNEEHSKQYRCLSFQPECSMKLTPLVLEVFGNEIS
#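 Fluorescence polarization assay measuring small-molecule disruption of VDR binding to the coregulator peptide SRC2-3. Compounds were pin-transferred (23 nl) into the reagent mix and incubated 2 h at room temperature before reading.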
# G9a inh = blocks human histone lysine methyltransferase G9a; 350,000 tested, 8.8% active; Q96KQ7; G9a H3K9 monomethylation, AlphaScreen, 2 h; Potency, µM (series often up to 102 µM), without a hit: at the top dose activity, negative = inhibition, most hits filed as inhibitors; further: potency means the concentration at half of the fitted maximal effect; nearly all actives have a fitted effect of over 75% in size
#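 G9a (20 nM) preincubated 15 min RT with compounds, then 500 nM biotinylated H3K9 peptide and 20 uM SAM added; 2 h RT reaction. Monomethyl-H3K9 product detected by AlphaScreen with anti-H3K9me1 antibody, streptavidin donor and anti-rabbit IgG acceptor beads.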
# PLK1 PBD block = blocks phosphopeptide binding to human PLK1 polo-box domain; P53350; Plk1 PBD binding of FITC phosphopeptide, fluorescence polarization; Potency, µM, inactives show max response, negative = inhibition, usual class: inhibitors; 360,000 tested, 2.8% active; further: potency means the concentration at half of the fitted maximal effect; series mostly up to about 57 µM; nearly all actives have a fitted effect of over 65% in size
# CCT chaperon mod = cytosolic chaperonin activity modulation | purified chaperonin ATPase assay, HTRF ADP detection, 30 min | 360,000 tested, 0.3% active | AID 651819 | activity change, % (no concentration beside the values), hits read low; in the data active means activity change below about -30%
#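 First, chaperonin was dispensed at 40 nM or 20 nM final depending on batch activity. Next, compounds were pinned at 76 uM and ATP added at 10 uM. After 30 min at 37 °C, ADP detection reagents ran 30 min at ambient temperature.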
# Sfp PPTase inh = blocks B. subtilis Sfp PPTase activity; Q9F4F7; 310,000 tested, 3.5% active; Potency, µM, for inactives: largest response in the series, negative = inhibition, hits mostly inhibitors; Biochemical Sfp PPTase activity, qHTS; AID 1490;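 further: the enzyme is Sfp with the accession as filed and its product quenches rhodamine fluorescence; potency means the concentration at half of the fitted maximal effect; 0% = enzyme reaction without inhibitor and -100% = no enzyme wells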
#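 Buffer: 50 mM Hepes-Na pH 7.6, 10 mM MgCl2, 0.01% Nonidet P-40, 0.01% BSA. Enzyme 15 nM, pre-exposed to compound 15 min; substrates then added and fluorescence change tracked over 30 min.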
# Numbers without * were called inactive; ? = inconclusive; . = not tested or not shown; [ ] = dose if it differs, or a comment. Rows were chosen to be rich in hits. Some 10% of all compounds tested hit in one or more screens of this group. Unless noted, the call rests on the fitted dose curve; in most records, active means well fitted curve in the direction sought with a large enough effect; inconclusive means small, poorly fitted or top-dose-only effect, or another doubt; inactive means no such curve, though single readings can be large; an effect the other way counts as inactive or inconclusive. Unless noted, on the % scale 0 is the no-effect control and ±100 the full control effect.
SMILES,MmCpn inh,VDR inh,G9a inh,PLK1 PBD block,CCT chaperon mod,Sfp PPTase inh
CCC(C)N(C(=O)COC(=O)c1nc2nc(C)cc(C)n2n1)C1CCS(=O)(=O)C1 (configuration not stated),0%,3%,16µM*,-3%,-1,.
COc1ccc(C2=Nn3c(C)nnc3SC2)cc1,-1%,15%,45µM*,-2%,-1,15%
C[C@@H](C(=O)O)c1ccc(C(=O)c2ccccc2)s1,.,1%,0%[21.5 µM],.,.,16%
Cc1cc(O)c(-c2ccnc3cc(-c4ccccc4)nn23)cc1Cl,.,14%,3%[59 µM],.,.,.
Cc1ccccc1Nc1c(-c2ccccn2)nc2ccccn12,6%,-1%,40µM*,4%,1,-39%
O=S(=O)(Nc1ccncc1)c1ccc(Cl)cc1,-3%,-11%,-10%[59 µM],-8%,-1,8%
NC(=O)c1cc(S(=O)(=O)NCCCc2ccccc2)cs1,-4%,-23%,5%,27µM*,-1,11%
CCOc1cc(CNc2ccc3c(c2)CCC3)ccc1O,1%,-10%,8.9µM*,?,1,14%
CCCOc1ccc(N2C(=O)C3ON(c4ccccc4)C(c4ccc(O)c(OC)c4)C3C2=O)cc1 (configuration not stated),-2%,-1%,50µM*,-11%,1,14%
Fc1ccc(CN2CCCCCCC2)cc1F,0%,-3%,25µM*,-1%,-3,-10%
COc1cc(CNc2ccc(N3CCCCC3)cc2)ccc1OCC(=O)NC(C)(C)C,1%,8%,14µM*,0%,2,-17%
CCOC(=O)c1c(-c2ccccc2)oc2ccc(N(C(C)=O)S(=O)(=O)c3ccc(C)cc3)cc12,.,8%,6%[59 µM],.,.,.
COc1ccc(Cn2c(CCC(=O)Nc3ccc(C)cc3)nc3cccnc32)cc1,-3%,-17%,1%[59 µM],24µM*,0,2%
O=C(NCc1n[nH]c(=S)n1-c1ccccc1)c1ccc(S(=O)(=O)N2CCOCC2)cc1,0%,-12%,?,-2%,0,-15%
CCOc1ccc(N2C(=O)CC(SCC(=O)O)C2=O)cc1 (configuration not stated),-5%,4%,50µM*,-4%,0,3%
CCOc1ccc(Sc2cc(C(=O)NC(C)c3ccccc3)c3ccccc3n2)cc1 (configuration not stated),.,5%,-4%[59 µM],.,.,.
CCOC(=O)c1cccc(NC(=S)NC(=O)c2cccnc2)c1,-1%,-9%,50µM*,0%,1,5%
COc1ccccc1CNC(=O)COc1cc(=O)n(C)c2ccccc12,.,-10%,3%[59 µM],.,.,.
COc1cccc(Cn2c(SCC(=O)N3CCN(c4ccc(F)cc4)CC3)nc3ccccc32)c1,.,13%,3%[59 µM],.,.,.
CCCC(c1nnnn1CCOC)N(Cc1cc2cc(C)c(C)cc2[nH]c1=O)CC1CCCO1 (configuration not stated),-7%,-3%,-16%[12.7 µM],-2%,-3,10µM*
CC(C)c1cccc(C(C)C)c1NC(=O)CNCC(O)c1ccccc1 (configuration not stated),0%,5%,10%,4%,1,-13%
Cc1[nH]n(-c2ccccc2)c(=O)c1C=NCCc1ccccc1,-2%,-9%,-7%,-11%,-3,12%
Nc1nc(-c2ccccc2)c(CC(=O)O)s1,.,.,.,-2%,2,.
CC1=CC(C)(C)N2C(=O)C(=Nc3ccc(O)cc3)c3cccc1c32,-10%,?,5µM*,4.7µM*,-1,?
COc1ccc(C2=NN(C(=O)CCC(=O)O)C(c3ccc([N+](=O)[O-])cc3)C2)cc1 (configuration not stated),1%,-4%,40µM*,-12%,1,8%
SMILES,MmCpn inh,VDR inh,G9a inh,PLK1 PBD block,CCT chaperon mod,Sfp PPTase inh
Cc1cc(=O)n(CC(=O)N2CCN(c3ccc(F)cc3)CC2)c2c1c(C)nn2C,.,-10%,1%[59 µM],.,.,.
Cc1nc(Nc2cc(F)ccc2C)c2nnn(Cc3ccccc3)c2n1,-1%,?,.,24µM*,-1,-51%
CCOc1ccccc1CN1CCN(Cc2ccc3cc(F)ccc3n2)CC1CCO (configuration not stated),2%,-12%,79µM*,-3%,-3,9%
COC(=O)c1ccc(CN(Cc2ccc(OC)c(OC)c2)S(=O)(=O)c2ccc(F)c(C(=O)Nc3cc(C)ccc3C)c2)cc1,.,-2%,-21%[59 µM],.,.,.
COc1ccc(-n2nc3c(N4CCCC(C(=O)NCc5ccccc5C)C4)nnc(C)c3c2C)cc1 (configuration not stated),1%,21%,?,.,.,.
Cc1nc(NC2CCCCC2)c2nc(-c3ccccc3)n(CCCN(C)C)c2n1,.,.,.,.,.,0%
COc1ccc(C(C)=O)cc1CSc1nnc(Nc2ccc(C)cc2)s1,-21%,5%,10µM*,-5%,2,-2%
O=C(COc1ccc(Cl)cc1)OCCNC12CC3CC(CC(C3)C1)C2,.,-1%,6%[12.7 µM],.,.,?
COc1ccc(C(=O)Nc2cc(C(=O)c3ccccc3)c(C)oc2=O)cc1,?,32µM*,8.9µM*,-14%,-2,10µM*
Fc1ccccc1/C=N/n1cc(-c2ccccc2)[nH]c1=S,-3%,-9%,?,-21%,-2,89µM*
CCn1c(-c2cccc(S(=O)(=O)N3CCCC3)c2)n[nH]c1=S,-5%,13%,8.9µM*,0%,2,-27%
O=C(Nc1cc(Cl)cc(Cl)c1)C(c1ccccc1)N1CCCCC1 (configuration not stated),0%,11%,29%[59 µM],-1%,1,1%
Cc1cc(C)[n+](-c2ccc(Oc3ccccc3)c(S(=O)(=O)[O-])c2)[nH]1,-1%,?,?,27µM*,3,17%

# Screening results (PubChem BioAssay)
